The values below come from PubChem BioAssay (NCATS).

Structures are written as SMILES. Records with an inconclusive call do not appear. Calls of active or inactive are those of the source. Unless noted, how the calls were made is not given here.

Assay [1] can be described thus: qHTS profiling of the MIPE4 collection as inhibitors of Plasmodium falciparum (3D7) proliferation (AID 743344).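 Further: scaled between DMSO vehicle wells and 0.29 µM artemisinin as full inhibition.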 The settings on record: P. falciparum 3D7 in erythrocytes, SYBR Green DNA fluorescence, 72 h; at 28.5 µM unless noted. An outline of the steps:
(§1)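 Parasite DNA was quantified by SYBR Green I fluorescence (ex 485, em 535 nm) after overnight lysis in saponin/Triton buffer at room temperature. Cultures at 0.3% parasitemia and 2.5% hematocrit were first exposed to compound for 72 h at 37 C; signals were normalised to artemisinin (0.29 uM) and vehicle wells.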

Assay [2] can be described thus: qHTS profiling of the MIPE4 collection as inhibitors of Plasmodium falciparum (DD2) proliferation (Rep 2) (AID 743346). The conditions noted are these: P. falciparum Dd2 in erythrocytes, SYBR Green DNA, 72 h; at 28.5 µM unless noted. An outline of the steps: as §1
The nature of assay [3]: qHTS profiling of the MIPE4 collection as inhibitors of Plasmodium falciparum (HB3) proliferation (AID 743347).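 Further: plate controls were DMSO vehicle wells for no effect and artemisinin wells for full effect.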 The settings on record: P. falciparum HB3 in erythrocytes, SYBR Green DNA, 72 h; at 28.5 µM unless noted. The method, boiled down:
as §1

Assay [4] is described as follows: High-throughput drug toxicity screening in the BPDCN cell line Gen2.2 (AID 1224824).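 Further: cells exposed to compounds for 48 h before reading.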 The conditions noted are these: Gen2.2 BPDCN cells; at 45.8 µM (top of the series) unless noted. An outline of the steps:
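Gen2.2 cells (500/well) in phenol red-free RPMI with 10% FBS were exposed to compounds for 48 h at 37 °C, 5% CO2. Viability was read by CellTiter-Glo luminescence and normalized to DMSO (100%) and 9.2 uM bortezomib (0%).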

Assay [5] in a line: High-throughput drug toxicity screening in the BPDCN cell line Cal-1 (AID 1224825). The settings on record: Cal-1 BPDCN cell viability, qHTS; at 45.8 µM (top of the series) unless noted. An outline of the steps:
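CellTiter-Glo luminescence after 48 h compound exposure; percent activity scaled with DMSO as 100% and bortezomib (9.2 uM final) as 0%. Cal-1 cells seeded at 500/well in RPMI, 10% FBS, no phenol red.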

The nature of assay [6]: qHTS assay for measurement of the activity of small molecule inhibitors on Zika virus induced Caspase-3 activity in human iPSC derived neural progenitor cells (hNPCs) (AID 1224857; active means well fitted inhibition curve with a large enough effect; further: % of control where 0% means no effect; nearly all actives have a fitted effect of over 65% in size). The method, boiled down:
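Caspase-3/7 induction by a 6-hour ZIKV infection was quantified with a luminescent Caspase-Glo 3/7 reagent incubated 30 minutes at room temperature. Compounds were preincubated with hNPCs for 1 hour; inhibition was calculated against uninfected and infected control wells.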

Assay [7] is described as follows: qHTS assay for measurement of the activity of small molecule inhibitors on Zika virus induced Caspase-3 activity in human astrocytoma cells (AID 1224859; active means well fitted inhibition curve with a large enough effect;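 further: plate controls were ZIKV-infected untreated cells for no effect and uninfected cells for full effect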). An outline of the steps:
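In SNB-19 cells plated at 250 cells/well and grown 16-20 h, compounds were applied 1 h before ZIKV (2 FFU/cell). Six hours later caspase-3/7 luminescence was recorded.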

Assay [8] is described as follows: qHTS Screen of the MIPE 4.0 Collection Against Ewings Sarcoma (RDES) (AID 1259252; active means well fitted inhibition curve with a large enough effect; further: nearly all actives have a fitted effect of over 35% in size; further: potency means the concentration at half of the fitted maximal effect). An outline of the steps: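 Viability screen: 48 h incubation at 37C, 95% humidity, 5% CO2 with serially titrated compound, followed by CellTiter-Glo readout.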
Assay [9] can be described thus: qHTS profiling of the MIPE4 collection as inhibitors of Plasmodium falciparum (DD2) proliferation (AID 743345). The conditions noted are these: P. falciparum Dd2 in erythrocytes, SYBR Green DNA, 72 h; at 28.5 µM unless noted. An outline of the steps: as §1

With `CCOC(=O)[C@H](CCc1ccccc1)N[C@@H](C)C(=O)N1CCCC1C(=O)O` (some centres undefined), the parasite growth, % of DMSO control in assay [1] turned out to be 53.7%. The compound also had a parasite growth, % of control (lower = inhibition) in assay [2] of 75.7%. The growth, % of control in [3] stood at 95.2%. For the same compound, the cell viability, % of control (lower = more cytotoxic) in [4] worked out at 190%. The viability (% of control) in assay [5] was determined as 76.8%. The Potency result in assay [6] and in assay [7] was “inactive” throughout. In addition, the Potency in assay [8] is 20.9 µM (active).

For the compound `CCOc1ccccc1N=Nc1c(C)[nH]n(-c2nc(-c3ccccc3)cs2)c1=O`, the parasite growth, % of DMSO control in assay [1] worked out at 92.5%. Moreover, the parasite growth, % of control (lower = inhibition) in assay [2] is 82.1%. In assay [3], this compound yielded a growth, % of control of 87.1%. For the same compound, the cell viability, % of control (lower = more cytotoxic) in assay [4] was found to be 97.4%. Also, in assay [5], the viability (% of control) was 63.6%. Further, the Potency result in [6] and in assay [7] was “inactive” in each case. Besides, the Potency in assay [8] was 16.6 µM (active).

`Cn1c(=O)c(Oc2ccc(F)cc2F)cc2cnc(NC3CCOCC3)nc21`: in assay [1], the parasite growth, % of DMSO control worked out at 25.1%. In addition, in assay [9], the parasite growth remaining, % of DMSO control (lower = more inhibition) came to 86.4%. This compound also yielded a parasite growth, % of control (lower = inhibition) in [2] of 48.3%. In [3], this compound showed a growth, % of control of 35.7%. Further, in [4], the cell viability, % of control (lower = more cytotoxic) came to 178%. Further, in [5], the viability (% of control) amounted to 93.3%. In addition, the Potency entry in [6], in assay [7] and in assay [8] was “inactive” throughout.

Regarding `CNC1CCC(N(Cc2cccc(-c3ccncc3)c2)C(=O)c2sc3ccccc3c2Cl)CC1` (centres undefined), the parasite growth remaining, % of DMSO control (lower = more inhibition) in assay [9] worked out at 7.31%. The parasite growth, % of control (lower = inhibition) in [2] amounted to 9.91%. The growth, % of control in [3] worked out at 6.96%. In addition, the cell viability, % of control (lower = more cytotoxic) in assay [4] turned out to be 3.76%. Also, in [5], the viability (% of control) is 1.63%. The Potency entry in [6] and in [7] was “inactive” throughout. The Potency in assay [8] was 26.4 µM (active).

In turn, `C[C@]12C=CC(=O)C=C1CC[C@@H]1[C@@H]2[C@@H](O)C[C@@]2(C)[C@@H]1CC[C@]2(O)C(=O)CO` registered a parasite growth, % of DMSO control in assay [1] of 84.7%. Besides, the growth, % of control in [3] stood at 78%. In assay [4], the cell viability, % of control (lower = more cytotoxic) was found to be 87.5%. Further, in [5], the viability (% of control) amounted to 14.3%. In addition, the Potency entry in assay [6], in assay [7] and in assay [8] was “inactive” in each case.

In turn, `CC1(C)[C@H]2CC[C@]3(C)[C@@H](C(=O)C=C4[C@@H]5C[C@@](C)(C(=O)O)CC[C@]5(C)CC[C@]43C)[C@@]2(C)CC[C@@H]1O` came in with a parasite growth remaining, % of DMSO control (lower = more inhibition) in assay [9] of 98.1%. In assay [2], the parasite growth, % of control (lower = inhibition) was found to be 84.9%. Also, the growth, % of control in [3] was 87.6%. For the same compound, the cell viability, % of control (lower = more cytotoxic) in [4] stood at 139%. Moreover, the viability (% of control) in assay [5] was 111%. Also, the Potency result in assay [6], in [7] and in [8] was “inactive” in each case.

`Cc1[nH]c(C=C2C(=O)Nc3ccc(S(=O)(=O)N(C)c4cccc(Cl)c4)cc32)c(C)c1C(=O)N1CCN(C)CC1`: in assay [1], the parasite growth, % of DMSO control amounted to 7.33%. Besides, the parasite growth remaining, % of DMSO control (lower = more inhibition) in assay [9] worked out at 9.96%. Moreover, in assay [2], the parasite growth, % of control (lower = inhibition) was determined as 14.4%. The growth, % of control in [3] came out at 4.63%. In assay [4], the cell viability, % of control (lower = more cytotoxic) is 2.96%. In addition, the viability (% of control) in [5] amounted to 0.852%. Moreover, the Potency result in assay [6] and in assay [7] was “inactive” throughout. In assay [8], the Potency is 26.4 µM (active).

In assay [1], `O=C(O)CCNc1cc(N2CCc3ccccc3CC2)nc(-c2ccccn2)n1` registered a parasite growth, % of DMSO control of 19.7%. Moreover, the parasite growth remaining, % of DMSO control (lower = more inhibition) in [9] stood at 48.3%. Also, the growth, % of control in assay [3] turned out to be 5.23%. The cell viability, % of control (lower = more cytotoxic) in assay [4] amounted to 158%. The viability (% of control) in assay [5] came to 91.6%. The Potency result in assay [6] and in [7] was “inactive” each time. For the same compound, the Potency in assay [8] was 26.4 µM (active).

`CCC(=O)NCC[C@@H]1CCc2ccc3c(c21)CCO3`: in assay [1], the parasite growth, % of DMSO control was determined as 98.2%. The compound further had a parasite growth remaining, % of DMSO control (lower = more inhibition) in [9] of 89.9%. The growth, % of control in assay [3] was found to be 107%. In addition, the cell viability, % of control (lower = more cytotoxic) in assay [4] is 184%. Moreover, the viability (% of control) in assay [5] is 117%. Moreover, the Potency result in assay [6], in assay [7] and in assay [8] was “inactive” in each case.

Compound `CCN1CCN(c2ccc(Nc3cc(N(C)C(=O)Nc4c(Cl)c(OC)cc(OC)c4Cl)ncn3)cc2)CC1` yielded a parasite growth, % of DMSO control in assay [1] of 4.57%. Further, the parasite growth remaining, % of DMSO control (lower = more inhibition) in [9] turned out to be 5.88%. Moreover, the growth, % of control in assay [3] amounted to 2.41%. Also, in assay [4], the cell viability, % of control (lower = more cytotoxic) turned out to be 147%. Besides, in assay [5], the viability (% of control) stood at 90.9%. Moreover, the Potency entry in assay [6], in assay [7] and in [8] was “inactive” each time.

In [1], `CCOC(=O)N1CCN([N+]([O-])=NOc2cc(ON=[N+]([O-])N3CCN(C(=O)OCC)CC3)c([N+](=O)[O-])cc2[N+](=O)[O-])CC1` displayed a parasite growth, % of DMSO control of 56.9%. Further, the parasite growth remaining, % of DMSO control (lower = more inhibition) in [9] is 45.7%. The growth, % of control in assay [3] was determined as 48%. The cell viability, % of control (lower = more cytotoxic) in assay [4] amounted to 87.7%. In assay [5], the viability (% of control) is 81.2%. Besides, the Potency entry in [6], in assay [7] and in assay [8] was “inactive” each time.
